Assay outcomes as filed in PubChem.
ELG1 genotoxic: inducers of genotoxicity in HEK293T ELG1-luciferase cells; HEK293T ELG1-luciferase reporter, luminescence, 16 h; Potency, µM (highest dose often 46 µM), inactives show at the top dose activity change, positive = activation, most hits filed as activators; 1.3% of 330,000 active; also: % of control where 0% means no effect; nearly all actives have a fitted effect of over 60% in size
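DMSO vehicle served as control against compound-treated ELG1-luciferase HEK293T cells; exposure lasted 16 hr at 37 °C and 5% CO2, followed by ONE-Glo luminescence detection after 30 min.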
Rab9 prom act: Rab9 promoter activation; Potency, µM (doses to about 9.22 µM), for inactives: at the highest dose activation, negative = inhibition, hits mostly activators; Huh7 Rab9 promoter-luciferase reporter, luminescence, 24 h; 2.8% of 320,000 active; AID 485297; also: % of control where 0% means no effect; nearly all actives have a fitted effect of over 60% in size
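Huh7 cells stably carrying Rab9 promoter–luciferase reporter, plated 1500 cells/well, compound added after 2 h and incubated 24 h at 37 °C; luciferase luminescence then read after 10 min with detection reagent.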
ELG1 DNA repair: inhibitors of ELG1-dependent DNA repair in HEK293T cells. HEK293T ELG1-luciferase reporter, luminescence, 16 h; DNA damage induced by 5-fluorouridine. Potency, µM (top dose mostly 46.1 µM), for the others: top-dose activity change, negative = inhibition, usual class: inhibitors. 2.3% of 330,000 active. AID 504467; also: % is scaled to controls: 0 for no effect and ±100 for the full control effect; nearly all actives have a fitted effect of over 55% in size
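DMSO vehicle served as the neutral condition. Each well held 2,000 cells given 5-fluorouridine plus compound; after 16 hr at 37 °C/5% CO2, ONE-Glo was added and luciferase measured 30 min later.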
SMN2 splice enh: increases expression of the SMN2 splice variant; AID 1458; Potency, µM (series often up to 46.1 µM), inactives show top-dose activity change, positive = activation, hits mostly activators; HEK293 SMN2-luciferase splicing reporter, luminescence, 30-36 h; 2.8% of 210,000 active; also: % of control where 0% means no effect; nearly all actives have a fitted effect of over 55% in size
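HEK293 cells carry an SMN2 minigene-luciferase reporter in which exon 7 inclusion puts luciferase in frame. Cells were seeded at 2000 cells/well, attached for 10-12 hours, then exposed to compounds for 30-36 hours at 37C before ONE-Glo luminescence.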
NPC1 prom act: activates the NPC1 promoter; Huh7 NPC1 promoter luciferase reporter, 24 h; Potency, µM (highest dose often 9.22 µM), inactives show top-dose activation, usual class: activators; 2.4% of 320,000 active; AID 485313; also: % of control where 0% means no effect; nearly all actives have a fitted effect of over 60% in size
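Luciferase expression driven by the NPC1 promoter was measured in stably transfected Huh7 cells after a 24 h compound incubation, using a luciferase reagent and a luminescence read.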
FLuc modulator: inhibits or activates purified firefly luciferase, miR-21 counter-screen; P08659; purified FLuc, Km substrates, luminescence inhibition; Potency, µM (top dose mostly 57.5 µM), inactives show at the top dose activity change, negative = inhibition, actives largely listed as inhibitors; 6.9% of 360,000 active; AID 588342;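 also: plate controls were vehicle for no effect and reference inhibitor for full effect; nearly all actives have a fitted effect of over 55% in size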
Target sequence (P08659 whole entry, looked up): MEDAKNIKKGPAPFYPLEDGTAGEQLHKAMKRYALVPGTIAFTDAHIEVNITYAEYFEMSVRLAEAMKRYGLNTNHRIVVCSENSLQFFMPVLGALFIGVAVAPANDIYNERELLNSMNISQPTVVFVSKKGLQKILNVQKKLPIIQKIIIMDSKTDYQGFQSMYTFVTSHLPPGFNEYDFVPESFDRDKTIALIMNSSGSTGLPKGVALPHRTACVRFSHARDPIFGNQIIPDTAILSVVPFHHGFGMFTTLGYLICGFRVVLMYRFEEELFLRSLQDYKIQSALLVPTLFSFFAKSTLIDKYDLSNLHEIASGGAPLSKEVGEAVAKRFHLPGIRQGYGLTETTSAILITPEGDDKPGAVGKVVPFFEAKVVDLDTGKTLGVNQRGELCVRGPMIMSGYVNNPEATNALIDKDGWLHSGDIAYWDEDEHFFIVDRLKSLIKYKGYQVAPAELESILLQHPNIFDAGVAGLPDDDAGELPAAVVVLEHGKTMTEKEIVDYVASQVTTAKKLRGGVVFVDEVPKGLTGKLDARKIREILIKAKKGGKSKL
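Purified P. pyralis luciferase, 10 nM final, with Km-level 10 uM D-luciferin and 10 uM ATP in 50 mM Tris acetate pH 7.5, 10 mM Mg acetate, 0.01% Tween-20, 0.05% BSA; 6-point qHTS titration about 60 µM downward; luminescence read.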
* hit, by the source's call; u = inconclusive; x = no result shown; [ ] = remark or other dose. Rows were chosen to be rich in hits. Some 9.2% of all compounds tested hit in one or more screens of this group. Calls follow the shape of the dose curve; as a rule, active = well fitted curve in the direction sought with a large enough effect; inconclusive = small, poorly fitted or top-dose-only effect, or another doubt; inactive = no such curve, though single readings can be large; an effect the other way counts as inactive or inconclusive. Potency is read from the fitted curve at half-maximal effect.

SMILES	ELG1 genotoxic	Rab9 prom act	ELG1 DNA repair	SMN2 splice enh	NPC1 prom act	FLuc modulator
O=C(O)c1cccc(N2C(=O)/C(=C/c3ccc([N+](=O)[O-])cc3)C=C2c2ccccc2)c1	-4%	7%	u	-15%	0%	24µM*
O=c1cc2[nH]c3ccccc3c(=O)n2nc1-c1ccccc1	13µM*	u	u	22%	u	19µM*
Cc1ccc(OCCCN2CCOCC2)cc1	0%	4%	21%	x	13%	-10%
CCOC(=O)c1[nH]c(C)c(C(=O)N2CCCC(Nc3ccc(C)c(C)c3)C2)c1C (stereo not given)	0%	0%	4%	x	-5%	1%
COc1ccc(OC)c(/C=C/C(=O)Nc2cccc(S(=O)(=O)NC3=NCCCCC3)c2)c1	-1%	-2%	u	x	-2%	u
O=c1oc(CCCO)cc2ccc(/C=C/c3cccc([N+](=O)[O-])c3)cc12	4.1µM*	-6%	u	x	4µM*	u
c1csc(-c2noc(COc3ccc4c(c3)CCCC4)n2)c1	18µM*	2.8µM*	u	13µM*	4µM*	11µM*
COc1ccc(-c2csc(NC(=O)c3ccccc3F)c2C(=O)O)cc1	-4%	17%	26%	x	u	24µM*
O=C(Nc1nc(-c2ccco2)c(-c2ccco2)s1)C1CCC1	4%	-6%	-13%	13%	0%	19µM*
COc1ccc(C2CC(c3ccc(Cl)cc3)=NN2c2ccc(S(N)(=O)=O)cc2)cc1 (stereo not given)	-8%	x	0%	x	x	x
CC(=O)Nc1sc(N/N=C\c2ccccc2Cl)nc1-c1cccs1	u	13%	u	-20%	4%	-18%
COc1cc2c(cc1OC)Cc1cc(OC)c(OC)cc1Cc1cc(OC)c(OC)cc1C2	x	x	x	4%	x	x
Cc1nn(C)c(Cl)c1CN1CCCC(C(=O)Nc2cccc(-n3cccn3)c2)C1 (stereo not given)	-18%	0%	16µM*	x	-8%	1%
COc1c(O)ccc(/C=C(\C#N)c2nc3ccccc3[nH]2)c1[N+](=O)[O-]	1%	12%	17%	18%	6%	27µM*
Cc1cccc(C(=O)Nc2c(C(=O)N3CCN(c4ccc(F)cc4)CC3)oc3ccccc23)c1	x	x	x	x	x	3%
Cn1ccnc1C(OC(=O)c1ccccc1)C(F)(F)F (stereo not given)	0%	-7%	7%	x	-2%	0%
CCOC(=O)c1sc(-n2[nH]c(C)cc2=O)nc1C	2%	2%	2%	-3%	11%	15µM*
COc1cc(-c2cc(C(=O)Nc3ccncc3)c3ccccc3n2)cc(OC)c1OC	-1%	0%	6.5µM*	x	0%	-16%
Cn1c(=O)oc2cc(S(=O)(=O)NCCC(=O)Nc3ccc(F)c(Cl)c3)ccc21	x	x	x	-17%	x	6%
O=C(CCc1nnc(-c2ccccc2)o1)NC1CCCCC1	u	u	u	x	30%	17µM*
Cc1nc2ccccn2c1/C(O)=C1\C(=O)C(=O)N(CCN2CCOCC2)C1c1cccs1 (stereo not given)	1%	-5%	-9%	5%	-3%	3%
Clc1ccc2c(N/N=C/c3ccc(Br)cc3)ccnc2c1	u	2%	16µM*	-85%	2%	-3%
COc1ccc(Cl)cc1-c1nc(-c2ccc(NC(=O)c3cccs3)cc2)no1	14%	u	-2%	3%	14%	15µM*
COc1cccc2cc(CC(=O)c3ccccc3)c(=O)oc12	11%	u	u	x	u	17µM*
CN(C)c1ccc(/C=C/C(=O)c2cccc(Br)c2)cc1	2%	26%	15%	-1%	23%	3µM*
SMILES	ELG1 genotoxic	Rab9 prom act	ELG1 DNA repair	SMN2 splice enh	NPC1 prom act	FLuc modulator
COc1cc2ccccc2cc1C(=O)Nc1ccc(O)cc1	10µM*	2µM*	u	x	1.4µM*	1.1µM*
Cc1cccn2cc(-c3ccc(F)cc3)nc12	0.92µM*	1.8µM*	u	x	1.1µM*	2.4µM*
CCC(C)NC(=O)Cn1c(=O)ccc2cc(S(=O)(=O)N3CCCC3)ccc21 (stereo not given)	x	x	x	x	x	-1%
CC1CCc2nc(NC(=O)Nc3ccc4c(c3)OCO4)sc2C1 (stereo not given)	u	2.5µM*	u	x	3.2µM*	1.3µM*
CN=c1scc(-c2ccccc2F)n1/N=C(\C)c1cccnc1	u	1.8µM*	u	11µM*	1.4µM*	7.6µM*
Cc1ccc(OCCC(=O)Nc2ccc3c(c2)OCO3)cc1	0%	-1%	u	x	3%	-3%
COC(=O)c1sccc1NC(=O)c1c(Cl)cnn1C	8%	5%	11%	x	1%	-2%
COc1cc(C=O)ccc1OCCCOc1ccc([N+](=O)[O-])cc1	2%	-3%	-14%	-67%	1%	0%
Cc1[nH]n(-c2ccccc2)c(=O)c1N=Nc1ccc2c(c1)OCO2	9%	u	u	18µM*	u	6µM*
CCCOc1ccc(C2C(=O)N(C3CCCCCC3)CC(=O)N2Cc2ccccc2OC)cc1OC (stereo not given)	x	x	x	x	x	7%
Cc1c(C)c2ccc(OCc3ccc(C(=O)O)o3)c(C)c2oc1=O	u	-4%	u	68%	-5%	11µM*
O=C(O)C1C2CCC(C2)C1C(=O)NCCc1cccc(Cl)c1 (stereo not given)	0%	0%	6%	x	-4%	0%
O=C(Nc1nnc(SCc2ccc(F)cc2)s1)c1ccco1	6%	0%	18%	u	0%	-11%
COc1ccc(-c2cc(C(=O)N3CCCC3)c3ccccc3n2)cc1	5%[9.26 µM]	u	u	x	29%	4.3µM*
CCOc1ccc(NC(=O)CSc2nnc(Cc3csc(C)n3)o2)cc1	-1%	0%	-5%	x	-9%	2%
Cc1ccc(C)c(NC(=S)NNC(=O)c2csc3c2CCCC3)c1	-2%	3%	-10%	-11%	1%	-3%
COc1ccc(N2CC(NC(=O)C3CCCC3)CC2=O)cc1 (stereo not given)	x	x	x	x	x	-2%
COc1ccc(OC)c(NC(=O)CCNC(=O)c2ccco2)c1	-3%	6%	-4%	x	0%	3%
Cc1cccnc1NC(=O)C(C)Oc1ccccc1 (stereo not given)	0%	-1%	0%	6%	-2%	7%
CCN(CC)c1ccc(CN(C(=O)Cc2coc3ccc(C)cc23)C2CCS(=O)(=O)C2)cc1 (stereo not given)	x	x	x	-14%	x	6%
CCc1ccc(CNc2ccc3c(c2)ncn3C(C)(C)C)cc1	u	4µM*	u	16µM*	3.2µM*	6µM*
O=C(OCc1nnc(-c2ccccc2)o1)c1ccccc1	1%	15%	9%	9%	1%	15µM*
